CSC inhib – cancer stem cell viability inhibitors, primary screen, luminescence; AID 2717, 2010; hit rate 1.1% among 300,000; cancer stem cell-like cells viability; inhibition, % at 7.5 µM; in the data active means inhibition above about 75%; inconclusive means no clear call, values can overlap the other calls; tested in HMLE shEcad cells
aSyn 5UTR inh – MLPCN primary screen, SNCA 5' untranslated region; alpha-synuclein 5'UTR reporter, inhibitor activity; inhibition, % (tested at 7.5 µM); hit rate 0.82% among 300,000; in the data active means inhibition above about 60%; inconclusive means no clear call, values can overlap the other calls;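 further: H4 neuroglioblastoma cells stably carrying SNCA 5'UTR luciferase fusion; 0% = DMSO wells and 100% = positive control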
KLF5 inhibitor – KLF5 expression inhibitors, primary screen, DLD-1 cells, luminescence. DLD-1 KLF5 promoter-luciferase reporter. inhibition, % at 5 µM. hit rate 0.23% among 290,000;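 active means inhibition above a per-plate limit of that plate's mean compound inhibition plus 3 SD, cut at about 60% in these data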;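 further: 0% = DMSO wells and 100% = LY294002 at 200 µM; higher means less KLF5 promoter-driven luciferase light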
IEC-6 cytotox – cytotoxicity in IEC-6 intestinal epithelial cells, primary screen, cytotoxicity control for KLF5 inhibitor project, cell-based, luminescence. hit rate 0.78% among 290,000. inhibition, % at 5 µM. IEC-6 cytotoxicity, luminescence viability. AID 1825, 2009; in the data active means inhibition above about 22%;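 further: 0% = plate median of test compound wells and 100% = cytotoxic reference compound wells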
SKKanGAS inh – S. pyogenes SKKanGAS growth inhibitors in kanamycin, primary screen, streptokinase expression inhibitor project, SKKanGAS strain, BacTiter-Glo luminescence; hit rate 1.3% among 300,000; 6 h; inhibition, % at 7.5 µM; AID 1662, 2009;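 active means mean replicate score, as percent of positive control median, at least 50; inconclusive means mean below 50 but one replicate at or above 50; inactive means mean and every replicate below 50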;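 further: strain carries kanamycin resistance gene driven by streptokinase promoter and grows in 40 µg/ml kanamycin; loss of luminescence reflects streptokinase promoter inhibition or plain growth inhibition; 0% = median of DMSO wells and 100% = positive control at its reference dose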
Starred values were filed as active, the others as inactive; u = inconclusive; x = not tested or not shown. Sampled rows, rich in hits. Any-hit rate of the full collection: about 3%.

SMILES	CSC inhib	aSyn 5UTR inh	KLF5 inhibitor	IEC-6 cytotox	SKKanGAS inh
CCOc1cc(CNCCO)cc(Br)c1OCc1ccc(Cl)cc1	85*	20	-11	19	3
CC1=C(C(=O)Nc2ccccc2F)C(c2ccsc2)C2=C(CC(C)(C)CC2=O)N1 (centres undefined)	48	33	2	4	13
Nc1c(S(=O)(=O)c2cccc(Cl)c2)c2nc3ccccc3nc2n1/N=C/c1ccc(O)c(O)c1	-10	89*	23	4	95*
O=C(N/N=C/c1sc(N2CCOCC2)nc1-c1ccccc1)c1cccc(S(=O)(=O)N2CCOCC2)c1	24	87*	-3	-2	30
CCCOc1ccc(/C=C/c2c([N+](=O)[O-])c(=O)n(C)c(=O)n2C)cc1	-4	-130	-11	-8	50*
NC(=O)C12CCCC(Br)(CCC1)C2	-5	3	-21	1	2
Cc1cccc(C)c1OCc1cc(C(=O)N(C)CCc2ccccn2)no1	4	-11	-10	-4	-3
CCOC(=O)N=Nc1c(O)n(CC(=O)OC)c2ccccc12	0	3	-11	3	-2
Oc1c(Br)cc(/C=N/n2c(-c3ccccc3)n[nH]c2=S)c(O)c1Br	2	8	-28	-6	13
CCOC(=O)c1cnn(-c2nc(-c3ccc(F)cc3)cs2)c1C(F)(F)F	9	-1	-18	4	39
CSCCC(NC(=O)COc1ccccc1)C(=O)NCCOc1ccccc1 (centres undefined)	-6	x	x	x	x
COc1ccc(-n2c(C)cc(C(=O)CSc3ccc(NC(C)=O)cc3)c2C)cc1	169*	-89	-54	-6	3
CCOC(=O)C1CCN(C(=O)c2cc3cc(C)ccc3[nH]2)CC1	-4	-59	-103	3	-3
Clc1ccc(-c2n[nH]c3c2CCCC3)cc1	-11	-70	-6	-1	-6
CC(C)(C)C(=O)COC(=O)c1cc(-c2cccnc2)nc2ccccc12	-16	-40	-20	0	-11
Cc1sc2ncn(CC(=O)Nc3cccc(S(N)(=O)=O)c3)c(=O)c2c1-c1ccccc1	x	27	6	-11	3
CC(C)c1ccc(-c2nc(N3CCCC3)nc3n[nH]c(N)c23)cc1	37	50	-9	3	53*
Cc1cccc(C)c1N=Nc1c(C)cc(O)cc1C	99*	5	-42	4	23
CCOc1cc(CNCCCN2CCOCC2)cc(Br)c1OCc1ccccc1Cl	-5	96*	-14	6	0
Cc1ccc(Cn2c(=O)n(Cc3ccco3)c(=O)c3ccccc32)cc1	-8	34	-17	-6	55*
O=S(=O)(Nc1ccc(-n2cnnn2)cc1)c1ccc(F)c(F)c1F	-8	4	-20	2	-6
CC(=O)NC(C)c1nc2ccccc2n1CC(=O)NC(C)CCc1ccccc1 (centres undefined)	-2	1	-25	-3	2
COc1ccc(C2c3c(-c4ccccc4O)n[nH]c3C(=O)N2CCc2ccc(OC)c(OC)c2)cc1 (centres undefined)	-17	33	-2	0	9
Oc1ccc(Nc2nc(-c3ccccc3O)nc3ccccc23)cc1	83*	-35	6	8	20
c1ccc(CSc2ccc(-c3ccccn3)nn2)cc1	86*	-56	-108	11	0
SMILES	CSC inhib	aSyn 5UTR inh	KLF5 inhibitor	IEC-6 cytotox	SKKanGAS inh
O=C1C(Cl)=C(Nc2ccccc2)C(=O)c2ccccc21	112*	-190	-20	-3	-10
COc1cc2c(cc1NC(=O)c1cccc([N+](=O)[O-])c1C)oc1ccccc12	102*	-3	-2	6	7
O=[N+]([O-])c1ccc(N/N=C/c2sc(N3CCOCC3)nc2-c2ccccc2)c(S(=O)(=O)Nc2ccccc2Cl)c1	x	x	-20	-6	x
CC(C)c1ccccc1NC(=O)CNCCOc1ccccc1F	2	4	-2	3	7
Cc1ccc(/C=N/NC(=O)c2nnn(-c3nonc3N)c2-c2cccs2)cc1	-6	69*	11	10	13
CCCCCCOc1ccc(NC(=O)CC2C(=O)N(CC)C(=S)N2Cc2ccco2)cc1 (centres undefined)	11	5	-2	11	39
NNc1nc(Nc2ccccc2)nc(Nc2ccccc2)n1	-15	-117	-53	6	52*
O=C(Nc1ccc2ccccc2n1)Nc1cccs1	-4	-62	2	6	-7
CCOC(=O)c1c(NC(=S)N2CCN(C)CC2)sc(C)c1-c1ccccc1	29	-10	-13	-2	50*
Cc1cc(NC(=O)CCc2ccccc2)c([N+](=O)[O-])cc1C	0	-22	-11	4	-2
Cc1ccc(N=Nc2ccc(O)c3ncccc23)cc1	99*	86*	5	1	109*
COc1ccc(C(C)NCCC(c2ccc(OC(C)C)cc2)c2ccccc2OC)cc1 (centres undefined)	104*	93*	1	13	6
O=C(Cc1ccc(S(=O)(=O)N2CCCC2)s1)Nc1nc2c(s1)CCCC2	-7	38	-14	-8	62*
CCOc1cc(/C=C2/NC(=S)NC2=O)ccc1OCc1ccc([N+](=O)[O-])cc1	32	62*	-5	5	74*
CC(C)CCn1c(=O)c(C(=O)N/N=C/c2cccc(F)c2)c(O)c2ccccc21	11	5	-22	-2	81*
Cc1cccc(C(=O)NCC(c2ccc(F)cc2)N2CCOCC2)c1 (centres undefined)	2	1	-19	1	-6
C#CCn1c(=NC(=O)c2cc(Cl)sc2Cl)sc2cc(S(N)(=O)=O)ccc21	-2	-10	16	-3	50*
COc1ccc(-n2c(SC(C)C(=O)Nc3ncc(Cl)cc3Cl)nc3ccccc32)cc1 (centres undefined)	59	77*	42	66*	16
CCC(C)(C)C1CCC2(CC1)NC(=O)N(CC(=O)N1CCN(C(=O)c3ccco3)CC1)C2=O (centres undefined)	-7	x	x	x	x
COC(=O)C1CSC(C(=O)OC)N1C(=O)CN1CCN(c2ccccc2)CC1 (centres undefined)	-9	14	-19	-3	x
CCCCCc1cc(=O)oc2c(C(CCN3CCCC(C)C3)c3ccc(N(C)C)cc3)c(OC)cc(OC)c12 (centres undefined)	109*	22	x	x	1
Cc1ccc(OCC(=O)NNC(=S)NC(=O)C2CCCCC2)c(C)c1	8	-1	-25	3	90*
Cc1cc(/C=C2\SC(=Nc3ccccc3)NC2=O)c(C)n1-c1ccc(S(N)(=O)=O)cc1	56	39	-2	-4	72*
COc1ccccc1CNc1ncnc2cc(Cl)ccc12	x	-23	6	11	3
CC(=O)Nc1ccc(NC(=S)NC(=O)c2cc3ccccc3o2)cc1	-12	-71	-15	7	-6
CNC(C)C(=O)NC(C(=O)N1CCCC1C(=O)NNc1ccccc1)C(C)C (centres undefined)	98*	x	x	x	x
O=C(Nc1ccc(F)cc1)c1nn(-c2ccccc2)c(=O)cc1Cl	x	40	5	15	-7
